Experimental data published in PubChem BioAssay (NCATS).
Values without a mark were called inactive. Inconclusive results are not listed. Entries that show only a call come without a potency. Active and inactive are the calls of the source. Calls come from the whole dose curve; as a rule, active = well fitted curve in the direction sought with a large enough effect; inconclusive = small, poorly fitted or top-dose-only effect, or another doubt; inactive = no such curve, though single readings can be large; an effect the other way counts as inactive or inconclusive.

How the values were obtained:
[1] = molecular target: Glutathione peroxidase 1 (Homo sapiens) (UniProt P07203); assay: Primary qHTS Assay for Inhibitors of Recombinant Selenoprotein Glutathione Peroxidase 1 (GPX1) (AID 1845191); note: nearly all actives have a fitted effect of over 65% in size
Sequence of Glutathione peroxidase 1 (Homo sapiens) (P07203 whole entry, looked up): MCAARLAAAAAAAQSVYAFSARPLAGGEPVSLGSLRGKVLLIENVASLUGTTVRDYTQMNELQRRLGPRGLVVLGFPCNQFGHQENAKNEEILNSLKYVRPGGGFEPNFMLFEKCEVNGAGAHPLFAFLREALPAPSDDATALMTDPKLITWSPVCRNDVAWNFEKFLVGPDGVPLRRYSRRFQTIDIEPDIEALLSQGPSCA
Procedure, shortened: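 Recombinant GPX1 (10 nM final) was preincubated with compound for 30 min at room temperature, then reacted with 1 mM GSH, 0.5 mM CHP, 0.5 mM NADPH and 100 nM glutathione reductase; NADPH fluorescence (340/450 nm) was read at 0 and 15 min.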

[2] = molecular target: Phospholipid hydroperoxide glutathione peroxidase GPX4 (Homo sapiens) (UniProt P36969); assay: Primary qHTS Assay for Inhibitors of Recombinant Selenoprotein Glutathione Peroxidase 4 (GPX4) (AID 1845192); note: nearly all actives have a fitted effect of over 65% in size; for activity change, negative = inhibition: series mostly up to about 50 µM
Sequence of Phospholipid hydroperoxide glutathione peroxidase GPX4 (Homo sapiens) (P36969 whole entry, looked up): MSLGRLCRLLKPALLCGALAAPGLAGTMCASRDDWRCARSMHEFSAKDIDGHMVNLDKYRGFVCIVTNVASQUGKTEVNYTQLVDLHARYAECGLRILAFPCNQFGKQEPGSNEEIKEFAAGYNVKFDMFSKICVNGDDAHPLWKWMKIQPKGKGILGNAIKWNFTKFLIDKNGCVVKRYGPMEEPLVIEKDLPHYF
Procedure, shortened: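 GR-coupled readout: 100 nM GR, 1 mM GSH, 0.5 mM NADPH; NADPH fluorescence (ex 340/em 450 nm) read at t=0 and after 15 min RT. GPX4 200 nM, preincubated 30 min with compound; substrate 0.5 mM CHP.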

[3] = molecular target: Luciferin 4-monooxygenase (Photinus pyralis) (UniProt P08659); assay: Primary firefly luciferase (FLuc) qHTS assay for identification of artifact compounds. (AID 1845220); note: nearly all actives have a fitted effect of over 60% in size; for activity change, negative = inhibition: series mostly up to about 54 µM
Procedure, shortened: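 In this counter-screen for luciferase artifacts, test compounds met substrate (10 uM each luciferin and ATP) before 10 nM enzyme started the reaction. Light output was measured 5 min later.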

[4] = Primary fluorescence-based thiol-reactive (MSTI) qHTS assay for identification of artifact compounds. (AID 1845221); note: nearly all actives have a fitted effect of over 65% in size; note: potency is the fitted concentration of half-maximal effect;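 for activity change, negative = thiol reactive: series mostly up to about 54 µM; thiol-reactive compounds lower the probe fluorescence signal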
Procedure, shortened: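 In PBS pH 7.4 with 2% DMSO, each compound met 4 uM MSTI for one hour at ambient temperature, shielded from light, before fluorescence detection.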

[5] = tested on: Nanoluciferase (engineered Oplophorus gracilirostris luciferase); assay: Primary Nanoluciferase (NLuc) qHTS assay for identification of artifact compounds. (AID 1845222);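 note: NLuc secreted into diluted conditioned medium of S16 cells; series mostly up to about 54 µM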
Procedure, shortened: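 Using secreted nanoluciferase in S16 culture medium (0.22 um filtered, 1:55 dilution), compounds were preincubated 15 min at RT. Signal was generated with Nano-Glo reagent (1:100) over 5 min.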

| Compound | Potency [1] | Potency [2] | Potency [3] | Potency [4] | Potency [5] | activity, negative = inhibition [1] | activity change, negative = inhibition [2] | activity change, negative = inhibition [3] | activity change, negative = thiol reactive [4] | activity, negative = inhibition [5] |
| --- | --- | --- | --- | --- | --- | --- | --- | --- | --- | --- |
| CCNC1(C(N)=O)CN(c2nc(C)nc3c(-c4ccc(Cl)cc4)c(-c4ccccc4Cl)nn23)C1 | inactive | inactive | inactive | inactive | inactive | – | – | – | – | – |
| CCCOc1ccc(S(=O)(=O)N2CCN(CCO)CC2)cc1-c1nc2c(CCC)cn(CC)c2c(=O)[nH]1 | inactive | inactive | inactive | inactive | inactive | – | – | – | – | – |
| Fc1ccc(N2CCN(CCC3OCCc4ccccc43)CC2)cc1 (stereo not given) | inactive | inactive | inactive | inactive | inactive | – | – | – | – | – |
| C=C1C(=O)O[C@@H]2/C=C(/C)[C@@H](OC(C)=O)C/C=C(\C)C[C@@H](OC(=O)/C(=C/CO)CO)[C@@H]12 | inactive | inactive | inactive | inactive | inactive | – | – | – | – | – |
| CCOC(=O)N1CCC(CN(Cc2ccc(Cl)cc2)Cc2ccc([N+](=O)[O-])s2)C1 (stereo not given) | inactive | inactive | inactive | 13.4 µM (active) | inactive | – | – | – | – | – |
| CC(C)=CCC/C(C)=C/COCC1OC(n2ccc(=O)[nH]c2=O)C(O)C1O (stereo not given) | inactive | inactive | inactive | inactive | inactive | – | – | – | – | – |
| COc1c(C(C)C)c(O)c(O)c2c1C(OC)[C@H]1OC(=O)[C@@]23CCCC(C)(C)[C@H]13 (stereo not given in full) | inactive | inactive | inactive | 2.93 µM (active) | inactive | – | – | – | – | – |
| C=C(C)C(=O)O[C@H]1[C@H]2C(=C)C(=O)O[C@@H]2C[C@@H](C)[C@@H]2O[C@@H]2C(=O)[C@](C)(O)[C@@H]1OC(=O)C(=C)C | inactive | inactive | inactive | inactive | inactive | – | – | – | – | – |
| COc1cccc(CN(C(=O)CC(C)(C)C)[C@H]2C[C@H](C(=O)N3CCNCC3)N(Cc3ccc4c(c3)OCO4)C2)c1 | inactive | inactive | inactive | inactive | inactive | – | – | – | – | – |
| CC1CCC/C=C/C(=O)c2c(O)cc(O)cc2CC(=O)O1 (stereo not given) | inactive | inactive | inactive | 11.9 µM (active) | inactive | – | – | – | – | – |
| CC(=O)O[C@H]1CC(C)(C)CC2[C@]13CO[C@@]21CCC2[C@@]4(C)CC[C@H](O[C@@H]5OC[C@H](O[C@@H]6O[C@H](CO)[C@@H](O)[C@H](O)[C@H]6O[C@@H]6OC[C@@H](O[C@@H]7O[C@H](CO)[C@@H](O)[C@H](O)[C@H]7O)[C@H](O)[C@H]6O)[C@H](O)[C@H]5O[C@@H]5O[C@H](CO)[C@@H](O)[C@H](O)[C@H]5O)[C@@](C)(CO)C4CC[C@@]2(C)[C@]1(C)C[C@H]3O (stereo not given in full) | – | – | – | – | – | 2.15% [at 9.52 µM] | 4.48% [at 9.73 µM] | 3.87% [at 11.6 µM] | 133% [at 11.5 µM] | 2.8% [at 11.6 µM] |
| Cc1nc(NC(=O)N2CCC[C@H]2C(N)=O)sc1-c1ccnc(C(C)(C)C(F)(F)F)c1 | inactive | inactive | inactive | inactive | inactive | – | – | – | – | – |
| C[C@@H](NC(=O)[C@H](O)c1cc(F)cc(F)c1)C(=O)N[C@@H]1C(=O)N(C)c2ccccc2-c2ccccc21 | inactive | inactive | inactive | inactive | inactive | – | – | – | – | – |
| CC(=O)N[C@H]1[C@H](O[C@H]2CC[C@@]3(C)C(CC[C@]4(C)C3CC=C3C5CC(C)(C)CC[C@]5(C(=O)O)C(O)C[C@]34C)C2(C)C)O[C@H](CO[C@@H]2O[C@H](C)[C@H](O)[C@H](O)[C@H]2O[C@@H]2OC[C@@H](O)[C@H](O)[C@H]2O)[C@@H](O)[C@@H]1O (stereo not given in full) | inactive | inactive | – | – | – | – | – | -2.09% [at 11.6 µM] | 111% [at 11.5 µM] | 3.71% [at 11.6 µM] |
| COc1cc(O)c2c(c1)/C=C/C[C@H](O)[C@H](O)C(=O)/C=C\C[C@H](C)OC2=O | inactive | inactive | inactive | inactive | inactive | – | – | – | – | – |
| COc1ccc(Cl)c(Nc2ncnc3cc(OCC4CCN(C)CC4)c(OC)cc23)c1 | inactive | inactive | inactive | inactive | inactive | – | – | – | – | – |
| COc1cc(Br)c(S(=O)(=O)Nc2ccc(Cl)c(O[C@@H]3CCN(C)C3)c2)cc1OC | inactive | inactive | inactive | inactive | inactive | – | – | – | – | – |
| CCNC(=O)c1noc(-c2cc(Cl)c(O)cc2O)c1-c1ccc(OC)cc1 | inactive | inactive | inactive | inactive | inactive | – | – | – | – | – |
| CCc1cc2c(cc1CC)CC(NCC(O)c1ccc(O)c3[nH]c(=O)ccc13)C2 (stereo not given) | inactive | inactive | inactive | inactive | inactive | – | – | – | – | – |
| C/C(=C/CO)CCC1C(C)CCC2C(C)(C)CCCC12C (stereo not given) | inactive | inactive | inactive | inactive | inactive | – | – | – | – | – |
